# PubChem BioAssay (NCI)
# This is part of a sample that, as a whole, favours compounds with a hit. Of some 79,000 tested, about 15% had one in any assay. Values without a mark were called inactive. Calls of active or inactive are those of the source. Cut-off read from the data, not from the text of the source: active = growth inhibition above about 70%; inactive = the rest.
# Key:
# [1] = NCI Yeast Anticancer Drug Screen. Data for the rad52 strain (AID 147);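 note: 0% = growth of vehicle-treated control cultures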; details: S. cerevisiae rad52 mutant growth inhibition, hits give high values
# Summary of the method: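 Here a repair-compromised yeast strain receives each compound; its growth is then quantified and normalised to vehicle-only controls.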
# [2] = NCI Yeast Anticancer Drug Screen. Data for the wt1 strain (AID 149);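 note: 0% = growth of vehicle-treated wt1 cultures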; details: S. cerevisiae wt1 strain (SPY 50644) growth inhibition, hits give high values
# Summary of the method: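 Readout: yeast growth inhibition, normalised to vehicle controls, in the wt1 strain exposed to test compounds.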
# [3] = NCI Yeast Anticancer Drug Screen. Data for the rad50EPP+ strain (AID 151);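 note: 0% = growth of vehicle-treated control cultures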; details: S. cerevisiae rad50 mutant strain, hits give high values
# Summary of the method: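 Read-out is yeast growth inhibition relative to vehicle; cells used were the rad50EPP+ strain.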
# [4] = NCI Yeast Anticancer Drug Screen. Data for the rad50 strain (AID 155);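 note: 0% = growth of vehicle-only cultures of the same strain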; details: S. cerevisiae rad50 strain growth inhibition, hits give high values
# Summary of the method: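 Compounds were tested on a yeast strain with an engineered DNA damage repair alteration; the reported value is growth inhibition normalised to vehicle treatment.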
# [5] = NCI Yeast Anticancer Drug Screen. Data for the mec2-1 strain (AID 157); details: S. cerevisiae mec2-1 strain, hits give high values
# Summary of the method: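 Using mec2-1 yeast: add compound, measure growth, express inhibition versus vehicle-treated cultures.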
# [6] = NCI Yeast Anticancer Drug Screen. Data for the rad14 strain (AID 159);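 note: 0% = growth of vehicle-treated control cultures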; details: S. cerevisiae rad14 strain growth inhibition, hits give high values
# Summary of the method: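 Compound-treated yeast with a defined DNA-repair lesion; growth inhibition normalised to vehicle-treated cultures.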
# [7] = NCI Yeast Anticancer Drug Screen. Data for the sgs1 mgt1 strain (AID 161);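 note: 0% = growth of cultures given vehicle only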; details: S. cerevisiae sgs1 mgt1 strain, hits give high values
# Summary of the method: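 Growth of a repair-deficient yeast mutant was monitored after compound treatment and expressed as inhibition relative to vehicle-treated cultures.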
# [8] = NCI Yeast Anticancer Drug Screen. Data for the CLN2oe strain (AID 163);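 note: 0% = growth of vehicle-only control cultures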; details: S. cerevisiae CLN2oe strain, hits give high values
# Summary of the method: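 Whole-cell yeast growth assay. A strain engineered for altered cell-cycle control received compound, and inhibition relative to vehicle-treated cultures was recorded.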
# [9] = NCI Yeast Anticancer Drug Screen. Data for the cln2 rad14 strain (AID 165);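 note: 0% = growth equal to vehicle treated cultures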; details: S. cerevisiae cln2 rad14 strain, hits give high values
# Summary of the method: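 Yeast strain cln2 rad14, bearing defects in cell cycle control and DNA repair, serves as the test system; values reflect growth inhibition compared with vehicle.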
# [10] = NCI Yeast Anticancer Drug Screen. Data for the bub3 strain (AID 167); details: S. cerevisiae bub3 mutant strain, hits give high values
# Summary of the method: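 Growth of a checkpoint-deficient yeast mutant is measured after compound exposure. Values represent inhibition relative to vehicle.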
# [11] = NCI Yeast Anticancer Drug Screen. Data for the wt2 strain (AID 169);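 note: 0% = growth of vehicle-treated yeast cultures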; details: S. cerevisiae wt2 strain growth inhibition, hits give high values
# Summary of the method: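 Treated yeast vs. vehicle-treated yeast: growth inhibition determined.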
# [12] = NCI Yeast Anticancer Drug Screen. Data for the mlh1 strain (AID 171);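 note: 0% = growth of vehicle-treated control cultures of the same strain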; details: S. cerevisiae mlh1 strain growth inhibition, hits give high values
# Summary of the method: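 A yeast strain with a defined genetic lesion serves as the test organism. Cultures receive compound or vehicle, and growth is measured.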
# [13] = NCI Yeast Anticancer Drug Screen. Data for the sgs1 strain (AID 173);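 note: 0% = growth of vehicle-only control cultures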; details: S. cerevisiae sgs1 mutant, hits give high values
# Summary of the method: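 A genetically defined yeast mutant is incubated with the test compound, and its growth is compared to that of the same strain given vehicle.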
# [14] = NCI Yeast Anticancer Drug Screen. Data for the mlh1 rad18 strain (AID 175); details: S. cerevisiae mlh1 rad18 strain growth inhibition, hits give high values
# Summary of the method: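 Steps: expose repair-defective yeast to compound; measure growth; express inhibition against vehicle-treated controls.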
# [15] = NCI Yeast Anticancer Drug Screen. Data for the rad18 strain (AID 177); details: S. cerevisiae rad18 mutant growth inhibition, hits give high values
# Summary of the method: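 Measured value is growth inhibition of a yeast strain bearing a DNA repair alteration, referenced to vehicle-treated cells.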
# [16] = at 5.0 µM (retest, dose inferred, filed as 0.5)
# [17] = at 50.0 µM (retest, dose inferred, filed as 5.0)
smiles,measurement,setting,value
O=C1CC(C(O)(C(F)(F)F)C(F)(F)Cl)CCC1C(O)(C(F)(F)F)C(F)(F)Cl (stereo not drawn),growth inhibition,[1]; at 1.2 µM,54%
same,growth inhibition,[1]; at 3.7 µM,46%
same,growth inhibition,[1]; at 11.0 µM,72% (active)
same,growth inhibition,[1]; at 33.0 µM,93% (active)
same,growth inhibition,[1]; at 100.0 µM,97% (active)
same,growth inhibition,[2]; at 1.2 µM,32%
same,growth inhibition,[2]; at 3.7 µM,44%
same,growth inhibition,[2]; at 11.0 µM,68%
same,growth inhibition,[2]; at 33.0 µM,91% (active)
same,growth inhibition,[2]; at 100.0 µM,97% (active)
same,growth inhibition,[3]; at 1.2 µM,12%
same,growth inhibition,[3]; at 3.7 µM,24%
same,growth inhibition,[3]; at 11.0 µM,38%
same,growth inhibition,[3]; at 33.0 µM,46%
same,growth inhibition,[3]; at 100.0 µM,41%
same,growth inhibition,[4]; at 1.2 µM,45%
same,growth inhibition,[4]; at 3.7 µM,33%
same,growth inhibition,[4]; [16],29%
same,growth inhibition,[4]; at 11.0 µM,57%
same,growth inhibition,[4]; at 33.0 µM,91% (active)
same,growth inhibition,[4]; [17],96% (active)
same,growth inhibition,[4]; at 50.0 µM,99.1% (active)
same,growth inhibition,[4]; at 100.0 µM,97% (active)
same,growth inhibition,[5]; at 1.2 µM,67%
same,growth inhibition,[5]; at 3.7 µM,56%
same,growth inhibition,[5]; [16],35%
same,growth inhibition,[5]; at 11.0 µM,84% (active)
same,growth inhibition,[5]; at 33.0 µM,96% (active)
same,growth inhibition,[5]; [17],96% (active)
same,growth inhibition,[5]; at 50.0 µM,99.5% (active)
same,growth inhibition,[5]; at 100.0 µM,98% (active)
same,growth inhibition,[6]; at 1.2 µM,66%
same,growth inhibition,[6]; at 3.7 µM,50%
same,growth inhibition,[6]; at 11.0 µM,85% (active)
same,growth inhibition,[6]; at 33.0 µM,97% (active)
same,growth inhibition,[6]; at 100.0 µM,99% (active)
same,growth inhibition,[7]; [16],49%
same,growth inhibition,[7]; [17],96% (active)
same,growth inhibition,[7]; at 50.0 µM,99.5% (active)
same,growth inhibition,[8]; at 1.2 µM,75% (active)
same,growth inhibition,[8]; at 3.7 µM,77% (active)
same,growth inhibition,[8]; at 11.0 µM,89% (active)
same,growth inhibition,[8]; at 33.0 µM,95% (active)
same,growth inhibition,[8]; at 100.0 µM,95% (active)
same,growth inhibition,[9]; [16],44%
same,growth inhibition,[9]; [17],96% (active)
same,growth inhibition,[9]; at 50.0 µM,99.2% (active)
same,growth inhibition,[10]; at 1.2 µM,60%
same,growth inhibition,[10]; at 3.7 µM,45%
same,growth inhibition,[10]; [16],2%
same,growth inhibition,[10]; at 11.0 µM,76% (active)
same,growth inhibition,[10]; at 33.0 µM,95% (active)
same,growth inhibition,[10]; [17],97% (active)
same,growth inhibition,[10]; at 50.0 µM,99.4% (active)
same,growth inhibition,[10]; at 100.0 µM,97% (active)
same,growth inhibition,[11]; at 1.2 µM,51%
same,growth inhibition,[11]; at 3.7 µM,55%
same,growth inhibition,[11]; at 11.0 µM,84% (active)
same,growth inhibition,[11]; at 33.0 µM,93% (active)
same,growth inhibition,[11]; at 100.0 µM,98% (active)
same,growth inhibition,[12]; at 1.2 µM,52%
same,growth inhibition,[12]; at 3.7 µM,46%
same,growth inhibition,[12]; at 11.0 µM,67%
same,growth inhibition,[12]; at 33.0 µM,92% (active)
same,growth inhibition,[12]; at 100.0 µM,98% (active)
same,growth inhibition,[13]; at 1.2 µM,61%
same,growth inhibition,[13]; at 3.7 µM,62%
same,growth inhibition,[13]; at 11.0 µM,80% (active)
same,growth inhibition,[13]; at 33.0 µM,96% (active)
same,growth inhibition,[13]; at 100.0 µM,98% (active)
same,growth inhibition,[14]; [16],42%
same,growth inhibition,[14]; [17],97% (active)
same,growth inhibition,[14]; at 50.0 µM,99% (active)
same,growth inhibition,[15]; at 1.2 µM,42%
same,growth inhibition,[15]; at 3.7 µM,45%
same,growth inhibition,[15]; at 11.0 µM,76% (active)
same,growth inhibition,[15]; at 33.0 µM,94% (active)
same,growth inhibition,[15]; at 100.0 µM,97% (active)
CC12CCC(CC(=O)/C1=C(/Br)I)C2(C)C (stereo not drawn),growth inhibition,[1]; at 1.2 µM,2%
same,growth inhibition,[1]; at 3.7 µM,3%
same,growth inhibition,[1]; at 11.0 µM,5%
same,growth inhibition,[1]; at 33.0 µM,13%
same,growth inhibition,[1]; at 100.0 µM,3%
same,growth inhibition,[2]; at 1.2 µM,-3%
same,growth inhibition,[2]; at 3.7 µM,-2%
same,growth inhibition,[2]; at 11.0 µM,-1%
same,growth inhibition,[2]; at 33.0 µM,-6%
same,growth inhibition,[2]; at 100.0 µM,-1%
same,growth inhibition,[3]; at 1.2 µM,1%
same,growth inhibition,[3]; at 3.7 µM,5%
same,growth inhibition,[3]; at 11.0 µM,7%
same,growth inhibition,[3]; at 33.0 µM,12%
same,growth inhibition,[3]; at 100.0 µM,3%
same,growth inhibition,[4]; at 1.2 µM,1%
same,growth inhibition,[4]; at 3.7 µM,-3%
same,growth inhibition,[4]; [16],1%
same,growth inhibition,[4]; at 11.0 µM,-18%
same,growth inhibition,[4]; at 33.0 µM,14%
same,growth inhibition,[4]; [17],80% (active)
same,growth inhibition,[4]; at 50.0 µM,81% (active)
same,growth inhibition,[4]; at 100.0 µM,5%
same,growth inhibition,[5]; at 1.2 µM,0%
same,growth inhibition,[5]; at 3.7 µM,-2%
same,growth inhibition,[5]; [16],-19%
same,growth inhibition,[5]; at 11.0 µM,-5%
same,growth inhibition,[5]; at 33.0 µM,5%
same,growth inhibition,[5]; [17],95% (active)
same,growth inhibition,[5]; at 50.0 µM,90.4% (active)
